An excerpt weighted towards active compounds, which were near 0.9% of everything screened.
SRC3 TRFRET art = flags TR-FRET format artefacts in PPARgamma SRC-3 recruitment agonist screen. TR-FRET artefact counter-screen, PPARgamma/SRC-3 format; stronger effect = higher value. TR-FRET ratio at 8 µM. actives 0.39% (n = 99,000)
PPARg SRC2 recr = agonists of SRC-2 recruitment by human PPARgamma; P37231; PPARgamma LBD-SRC-2 recruitment, biochemical; activation, % at 8 µM; actives 0.34% (n = 200,000); in the data active means activation above about 22%;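 further: 0% = vehicle and 100% = reference agonist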
Target sequence (P37231 whole entry, looked up, the tested form may be a part): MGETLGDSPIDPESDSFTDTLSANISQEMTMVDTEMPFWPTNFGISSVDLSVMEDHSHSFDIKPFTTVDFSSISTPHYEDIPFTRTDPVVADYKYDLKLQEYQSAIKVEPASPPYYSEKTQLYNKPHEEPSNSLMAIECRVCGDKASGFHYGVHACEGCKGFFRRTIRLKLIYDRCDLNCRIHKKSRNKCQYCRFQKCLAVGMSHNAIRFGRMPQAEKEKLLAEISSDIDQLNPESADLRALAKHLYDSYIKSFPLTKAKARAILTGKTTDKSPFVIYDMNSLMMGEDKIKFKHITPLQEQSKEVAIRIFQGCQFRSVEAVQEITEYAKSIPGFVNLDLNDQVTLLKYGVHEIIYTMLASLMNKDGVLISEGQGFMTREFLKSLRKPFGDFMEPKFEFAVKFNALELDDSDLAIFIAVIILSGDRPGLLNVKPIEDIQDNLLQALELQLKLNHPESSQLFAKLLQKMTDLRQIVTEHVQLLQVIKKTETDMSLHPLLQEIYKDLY
TR-FRET SRC-2 ct = counter-screen for PPARgamma SRC-2 recruitment agonists: TR-FRET artefact; stronger effect = higher value; TR-FRET ratio at 8 µM; actives 0.4% (n = 200,000); AID 1049
SRC1 TRFRET art = counter-screen for PPARgamma SRC-1 recruitment agonists: TR-FRET artefact. actives 0.34% (n = 99,000). TR-FRET ratio at 8 µM. AID 1051. TR-FRET detection artefact counter-screen, emission ratio; stronger effect = higher value; in the data active means TR-FRET ratio above about 2300
PPARg SRC3 recr = PPARgamma-driven SRC-3 recruitment agonism. P37231. biochemical PPARgamma/SRC-3 coactivator recruitment assay. activation, % at 8 µM. actives 0.26% (n = 200,000); in the data active means activation above about 23%;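 further: 0% = DMSO and 100% = reference agonist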
PPARg SRC1 recr = promotes SRC-1 coactivator recruitment by human PPARgamma; P37231; actives 0.41% (n = 200,000); PPARgamma-SRC-1 coactivator recruitment biochemical assay; activation, % at 8 µM; in the data active means activation above about 19%;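 further: 0% = DMSO and 100% = reference agonist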
* hit, by the source's call. Unless noted, no stated cut-off is given here; in the data, active means TR-FRET ratio above about 2000; inactive means the rest.

For CC1CC(C)(C)NC(=S)N1CCCC(=O)Nc1ccccc1F (stereo unspecified) the results were SRC3 TRFRET art 1389, PPARg SRC2 recr 0, TR-FRET SRC-2 ct 1448, SRC1 TRFRET art 1735, PPARg SRC3 recr -3 and PPARg SRC1 recr 3.
`COc1ccccc1CNC(=O)CSc1nc(N)c(C#N)c(-c2cccs2)c1C#N` gave PPARg SRC2 recr 9, TR-FRET SRC-2 ct 1644, PPARg SRC3 recr 30* and PPARg SRC1 recr 3.
Screening COc1ccc(C(=O)Nc2c(C)csc2C(=O)O)cc1 returned SRC3 TRFRET art 1664, PPARg SRC2 recr 4, TR-FRET SRC-2 ct 1508, SRC1 TRFRET art 1808, PPARg SRC3 recr 3 and PPARg SRC1 recr -2.
`O=C(NC(=S)Nc1ccccc1)c1ccc(Br)o1` gave SRC3 TRFRET art 1864, PPARg SRC2 recr 8, TR-FRET SRC-2 ct 1845, SRC1 TRFRET art 1954, PPARg SRC3 recr 5 and PPARg SRC1 recr 22*.
For O=C(Cc1ccc(Cl)cc1)Nc1ccc2oc(-c3ccncc3)nc2c1 the results were PPARg SRC2 recr 9, TR-FRET SRC-2 ct 1678, PPARg SRC3 recr 1 and PPARg SRC1 recr 6.
For CSc1nsc(/C=C/Nc2ccc(C(=O)O)cc2)c1C#N the results were SRC3 TRFRET art 2133*, PPARg SRC2 recr 16, TR-FRET SRC-2 ct 2141*, SRC1 TRFRET art 2461*, PPARg SRC3 recr 12 and PPARg SRC1 recr 18.
Screening C=CCNC(=S)Nc1ccc2nsnc2c1 returned SRC3 TRFRET art 1866, PPARg SRC2 recr 7, TR-FRET SRC-2 ct 1662, SRC1 TRFRET art 2407*, PPARg SRC3 recr 10 and PPARg SRC1 recr 6.
`COC(=O)CCNc1n[nH]c(=O)[nH]c1=O` gave SRC3 TRFRET art 1714, PPARg SRC2 recr 8, TR-FRET SRC-2 ct 1554, SRC1 TRFRET art 1933, PPARg SRC3 recr 7 and PPARg SRC1 recr -1.
For COc1ccc2[nH]c3c(Cl)ncnc3c2c1 the results were SRC3 TRFRET art 1712, PPARg SRC2 recr 0, TR-FRET SRC-2 ct 1577, SRC1 TRFRET art 1758, PPARg SRC3 recr 2 and PPARg SRC1 recr 1.
Screening CCOC(=O)N1CCN(C(=O)C(=O)NN)CC1 returned SRC3 TRFRET art 1821, PPARg SRC2 recr 9, TR-FRET SRC-2 ct 1596, SRC1 TRFRET art 1776, PPARg SRC3 recr 6 and PPARg SRC1 recr 0.
Screening CCNC(=S)N=Nc1c(O)[nH]c2ccc([N+](=O)[O-])cc12 returned SRC3 TRFRET art 1665, PPARg SRC2 recr 11, TR-FRET SRC-2 ct 1982*, SRC1 TRFRET art 2171, PPARg SRC3 recr 0 and PPARg SRC1 recr 8.
Cc1cc(OCC(=O)Nc2cc(-c3nn4c(C)nnc4s3)ccc2C)ccc1Cl was read as PPARg SRC2 recr -5, TR-FRET SRC-2 ct 1568, PPARg SRC3 recr 0 and PPARg SRC1 recr 89*.
For CC(=O)c1ccc(-n2c(SCC(=O)c3c[nH]c4ccccc34)nc3ccccc3c2=O)cc1 the results were SRC3 TRFRET art 2096*, PPARg SRC2 recr 11, TR-FRET SRC-2 ct 1706, SRC1 TRFRET art 2168, PPARg SRC3 recr 5 and PPARg SRC1 recr 4.
COc1ccc(C)cc1NC(=O)NNC(=O)C1CCC(C(C)(C)C)CC1 (stereo unspecified) was read as SRC3 TRFRET art 1446, PPARg SRC2 recr -4, TR-FRET SRC-2 ct 1381, SRC1 TRFRET art 1930, PPARg SRC3 recr 1 and PPARg SRC1 recr 1.
For Cc1ccc(C)c(SCC(=O)NCc2ccco2)c1 the results were PPARg SRC2 recr 11, TR-FRET SRC-2 ct 1634, PPARg SRC3 recr 0 and PPARg SRC1 recr -2.
`NC1=CC(=O)c2cccc3cccc1c23` gave PPARg SRC2 recr 13, TR-FRET SRC-2 ct 1735, PPARg SRC3 recr 26* and PPARg SRC1 recr 17.
CNC(=S)N1N=C(c2ccc(OC)cc2)CC1c1ccc(N(C)C)cc1 (stereo unspecified) was read as PPARg SRC2 recr 5, TR-FRET SRC-2 ct 1566, PPARg SRC3 recr 13 and PPARg SRC1 recr -2.
`CSc1nc(SCC(=O)NC(c2ccccc2)c2ccccc2)c2c3c(sc2n1)CN(C)CC3` gave PPARg SRC2 recr 8, TR-FRET SRC-2 ct 2069*, PPARg SRC3 recr 4 and PPARg SRC1 recr 8.
Screening CC(=O)c1ccc(NC(=O)COC(=O)c2ccccc2N=Nc2ccc(N(C)C)cc2)cc1 returned SRC3 TRFRET art 1886, PPARg SRC2 recr 9, TR-FRET SRC-2 ct 1674, SRC1 TRFRET art 2419*, PPARg SRC3 recr 4 and PPARg SRC1 recr 9.
Screening C=CCn1c(=S)[nH]c2sccc2c1=O returned SRC3 TRFRET art 1503, PPARg SRC2 recr 9, TR-FRET SRC-2 ct 1612, SRC1 TRFRET art 1985, PPARg SRC3 recr 0 and PPARg SRC1 recr 7.
`CCN(CC)C(=O)c1cn(-c2ccccc2)nc1-c1ccc2c(c1)OCCO2` gave SRC3 TRFRET art 1746, PPARg SRC2 recr 5, TR-FRET SRC-2 ct 1980*, SRC1 TRFRET art 1844, PPARg SRC3 recr 6 and PPARg SRC1 recr 9.
Screening Cc1cc2ccccc2n1CCNC(=O)c1ccc(S(=O)(=O)N2CCOCC2)cc1 returned SRC3 TRFRET art 2905*, PPARg SRC2 recr 3, TR-FRET SRC-2 ct 1798, SRC1 TRFRET art 2656*, PPARg SRC3 recr 3 and PPARg SRC1 recr 0.
For C=CCNC(=O)/C(=C\c1ccc(Br)cc1)NC(=O)c1ccccc1OC the results were SRC3 TRFRET art 1716, PPARg SRC2 recr 7, TR-FRET SRC-2 ct 1814, SRC1 TRFRET art 2060, PPARg SRC3 recr 5 and PPARg SRC1 recr 3.
Screening Cc1[nH]c2ccccc2c1C(=O)COC(=O)c1ccc2c(=O)n3c(nc2c1)CCC3 returned SRC3 TRFRET art 1555, PPARg SRC2 recr 3, TR-FRET SRC-2 ct 1655, SRC1 TRFRET art 1821, PPARg SRC3 recr -2 and PPARg SRC1 recr -1.
`CNC(=S)Nc1ccc(C(N)=O)cc1` gave SRC3 TRFRET art 1619, PPARg SRC2 recr 9, TR-FRET SRC-2 ct 1510, SRC1 TRFRET art 1842, PPARg SRC3 recr 0 and PPARg SRC1 recr 7.
Screening Cc1ccc2nsnc2c1NS(=O)(=O)c1c(C)ccc2nsnc12 returned PPARg SRC2 recr -3, TR-FRET SRC-2 ct 1392, PPARg SRC3 recr 12 and PPARg SRC1 recr 4.
`COc1ccc(C2CC(c3ccccc3)=NN2C(=O)COC(=O)c2cccc(S(=O)(=O)N3CCOCC3)c2)cc1` (stereo unspecified) gave SRC3 TRFRET art 2328*, PPARg SRC2 recr 16, TR-FRET SRC-2 ct 2061*, SRC1 TRFRET art 2459*, PPARg SRC3 recr 8 and PPARg SRC1 recr 12.
NCCCC[C@H](NC(=O)C1CCNCC1)c1nnc(CN)o1 was read as SRC3 TRFRET art 1550, PPARg SRC2 recr 5, TR-FRET SRC-2 ct 1393, SRC1 TRFRET art 1710, PPARg SRC3 recr 2 and PPARg SRC1 recr -1.
